F-actin modifier – modifiers of cytoskeleton assembly. HUVEC TNFa F-actin phalloidin imaging, high content. inhibition, % at 2 µM. 91,000 compounds, 0.18% hits;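 active means inhibition above the batch mean plus 3 SD and confirmed as a hit by visual image inspection, cut at about 30% in these data, passing the limit was not always enough; inconclusive means above the inhibition threshold but rejected on visual inspection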
TNFa cytotox – toxic to HUVEC cells under TNF alpha stimulation | 93,000 compounds, 0.17% hits | cell count reduction, % at 2 µM | HUVEC TNFalpha-stimulated, Hoechst cell count, imaging;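 active means cell count reduction exceeding the screen mean by over 5 SD, scaled to untreated wells per plate, cut at about 78% in these data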;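 further: cells counted after 24 h of TNF alpha exposure following the 1 h pretreatment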
VCAM1 TNFa inh – reduces TNF alpha induced VCAM1 expression in HUVEC; 95,000 compounds, 0.48% hits; AID 802; HUVEC TNFa-induced VCAM-1 immunofluorescence, high-content imaging; inhibition, % at 2 µM;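 active means inhibition above the batch mean plus 3 SD, with images confirmed as a hit by eye, cut at about 37% in these data; inconclusive means inhibition above that limit but hit not confirmed in images; inactive means inhibition not above that limit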
E-sel TNF inh – blocks E-selectin expression induced by TNF alpha | inhibition, % at 2 µM | AID 1246 | 120,000 compounds, 0.71% hits | HUVEC TNFa-induced E-selectin immunofluorescence, high content;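 active means inhibition above the batch mean plus 3 SD, and confirmed as a hit on visual image review, cut at about 43% in these data; inconclusive means passes the inhibition cutoff but fails visual image review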
Large screens that a line does not name were inactive. Sampled rows, rich in hits. Any-hit rate of the full collection: about 1%.

O=C(Nc1ccc(-c2nc3cccnc3s2)cc1)c1ccco1	none (no result: F-actin modifier, TNFa cytotox, VCAM1 TNFa inh)
CC(C)Cn1cnc2c1c(=O)n(CC(=O)Nc1ccc3c(c1)OCO3)c(=O)n2Cc1ccccc1	E-sel TNF inh 70.9
Clc1ccc(-n2ncc3c(NCc4ccco4)ncnc32)cc1	none (no result: F-actin modifier, TNFa cytotox, VCAM1 TNFa inh)
CCOC(=O)c1nnn(-c2ccc(OC)cc2)c1N	none
CNC(=S)N1C2CCC1CC(NC(=O)NC13CC4CC(CC(C4)C1)C3)C2 (stereo not drawn)	none
CC(SC#N)C(=O)C12CC3CC(CC(C3)C1)C2 (stereo not drawn)	none (no result: F-actin modifier, TNFa cytotox, VCAM1 TNFa inh)
Cc1ccc(-c2noc(CSc3ccccc3)n2)cc1	none
CC[n+]1c(/C=C2/C=C(C)CC(C)(C)C2)sc2ccc(OC)cc21	E-sel TNF inh 67.4
Cc1cc(NC(=O)Cn2c(=O)c3c(ncn3CC(C)C)n(Cc3ccccc3)c2=O)no1	none (no result: F-actin modifier, TNFa cytotox, VCAM1 TNFa inh)
CC(=O)c1nnn(-c2ccc([N+](=O)[O-])cc2C)c1C	none (no result: F-actin modifier, TNFa cytotox, VCAM1 TNFa inh)
COC(=O)c1ccc(CSc2nnc(-c3ccncc3)n2Cc2ccccc2)o1	F-actin modifier 75.6
C/C(=N\NS(=O)(=O)c1ccccc1)c1cc(Cl)cc(Cl)c1O	none (no result: F-actin modifier, TNFa cytotox, VCAM1 TNFa inh)
Cn1nnnc1SCC(=O)Nc1cccc([N+](=O)[O-])c1	E-sel TNF inh 76.3 (no result: F-actin modifier, TNFa cytotox, VCAM1 TNFa inh)
Cc1ccc(OCC(O)CNS(=O)(=O)c2ccccc2C(=O)N2CCCCC2)cc1 (stereo not drawn)	F-actin modifier 43.6
COc1ccc(-c2nc(N)nc(C)c2Oc2ccccc2Br)c(O)c1	none
Cn1ccnc1SCC(=O)Nc1cccc([N+](=O)[O-])c1	none (no result: F-actin modifier, TNFa cytotox, VCAM1 TNFa inh)
CC(NC(=O)COC(=O)Cc1ccsc1)C1CC2CCC1C2 (stereo not drawn)	VCAM1 TNFa inh 88.1
COC(=O)c1ccccc1NC(=O)c1ccc(-c2cccc(Cl)c2)o1	F-actin modifier inconclusive, E-sel TNF inh 44.0 (no result: TNFa cytotox, VCAM1 TNFa inh)
N=C1C(c2nc3ccccc3s2)=C(O)CN1Cc1ccco1	VCAM1 TNFa inh 96.0 (no result: E-sel TNF inh)
Cn1c(NCc2c[nH]c3ccccc23)nc2ccccc21	VCAM1 TNFa inh 57.5 (no result: F-actin modifier)
COCC(C)NC(=O)CCS(=O)(=O)c1nc(-c2ccc(OC)cc2)cc(C(F)(F)F)n1 (stereo not drawn)	E-sel TNF inh 82.6 (no result: F-actin modifier, TNFa cytotox, VCAM1 TNFa inh)
Cc1ccc(-c2noc(CSc3nc(N)cc(N)n3)n2)cc1	F-actin modifier 34.9 (no result: E-sel TNF inh)
CC1CCN(C(=O)c2ccc(SCc3ccccc3F)c([N+](=O)[O-])c2)CC1	none (no result: F-actin modifier, TNFa cytotox, VCAM1 TNFa inh)
CCOc1ccc(Nc2cc(C)nc(N3CCOCC3)n2)cc1	none
O=C(Oc1ccc2ccc(=O)oc2c1)N1CCOCC1	TNFa cytotox 79.0, VCAM1 TNFa inh 90.2 (no result: E-sel TNF inh)
COc1cc(C2C(C#N)=C(C)NC3=C2C(=O)c2ccccc23)cc(OC)c1OC (stereo not drawn)	VCAM1 TNFa inh 89.1 (no result: E-sel TNF inh)
COc1ccc(-n2c(SCC(=O)NCc3ccco3)nc3c([nH]c4ccccc43)c2=O)cc1	E-sel TNF inh 82.4
Cc1ccc(S(=O)(=O)Cc2ccc(C(=O)OCc3ccccc3)cc2)cc1	none
COc1cc(C2C(C#N)=C(N)Oc3cc(N(C)C)ccc32)cc2c1OCO2 (stereo not drawn)	VCAM1 TNFa inh 97.2 (no result: E-sel TNF inh)
COc1ccc(N2C(=O)CC(Sc3nnc(-c4ccccc4)o3)C2=O)cc1 (stereo not drawn)	none (no result: F-actin modifier, TNFa cytotox, VCAM1 TNFa inh)
CCCCCc1nc2ccccc2c(=O)n1NC(=O)c1c(O)c2cccc3c2n(c1=O)CCC3	E-sel TNF inh 71.5
CCC(C)(C)NC(=O)Cc1ccc(C)cc1	none
COC(=O)c1c(-c2ccccc2)csc1NC(=O)c1ccco1	E-sel TNF inh 71.2
CCCCOC(=O)CCn1c(=S)oc2ccccc21	E-sel TNF inh 66.4
COc1ccc(C(=O)OCCNC(=O)c2c(Cl)nc3ccccn23)cc1	E-sel TNF inh 60.3
CCCOc1ccc2ccccc2c1/C=N/n1cnnc1	none
NC(=O)Cc1ccc(C(=O)c2ccc(Cl)cc2)s1	none (no result: F-actin modifier, TNFa cytotox, VCAM1 TNFa inh)
Cc1nc(=O)c(-c2ccccc2)c(C)n1-c1ccc(S(N)(=O)=O)cc1	E-sel TNF inh 99.9
CCOC(=O)N1CCC(N(CCCOC)C(=O)Nc2ccc(CC)cc2)CC1	none
O=C(Nc1ccc(Cl)cc1)c1cc2nc(-c3ccco3)cc(C(F)(F)F)n2n1	E-sel TNF inh 78.4
COc1ccc2nc(SCc3nc(N)nc(Nc4ccccc4)n3)[nH]c2c1	E-sel TNF inh 94.9
CC(C)OCCCNc1ncc2c(n1)CC(c1ccccc1)CC2=O (stereo not drawn)	none (no result: F-actin modifier, TNFa cytotox, VCAM1 TNFa inh)
Nc1sccc1C(=O)c1ccc(Cl)cc1	VCAM1 TNFa inh 91.8
CCOc1ccc(C(CC(=O)O)NC(=O)COc2ccccc2OC)cc1OC (stereo not drawn)	none (no result: F-actin modifier, TNFa cytotox, VCAM1 TNFa inh)
O=C(/C=C/c1cccc([N+](=O)[O-])c1)n1cnc2ccccc21	E-sel TNF inh 99.4 (no result: F-actin modifier, TNFa cytotox, VCAM1 TNFa inh)
O=C1CC(Sc2nnc(-c3ccccc3O)o2)C(=O)N1c1ccccc1 (stereo not drawn)	E-sel TNF inh 70.4 (no result: F-actin modifier, TNFa cytotox, VCAM1 TNFa inh)
CCOC(=O)C1=C(CSc2nc3c(cc2C#N)CN(C)CC3)OC(N)=C(C#N)C1c1ccccc1 (stereo not drawn)	TNFa cytotox 98.7, VCAM1 TNFa inh inconclusive (no result: E-sel TNF inh)
CCN(CC)S(=O)(=O)c1ccc(-c2nnc(SCC(=O)Nc3ccc(OC)cc3)o2)cc1	E-sel TNF inh 64.4
CCOC(=O)NC(C)N1C(=O)C2C3C=CC(C3)C2C1=O (stereo not drawn)	none (no result: F-actin modifier, TNFa cytotox, VCAM1 TNFa inh)
NC(=O)COC(=O)CCCc1c[nH]c2ccccc12	TNFa cytotox 79.3, VCAM1 TNFa inh 93.9 (no result: E-sel TNF inh)
CCOC(=O)c1cnc2ccc(C)cc2c1Nc1ccc(N2CCOCC2)cc1	E-sel TNF inh 99.8
Cc1cc(C(=O)CN2C(=O)C(=O)N(Cc3ccccc3)C2=O)c(C)n1-c1ccc2c(c1)OCCO2	none (no result: F-actin modifier, TNFa cytotox, VCAM1 TNFa inh)
O=C(NC(C(=O)c1ccccc1)N1CCOCC1)c1ccccc1 (stereo not drawn)	E-sel TNF inh 99.8 (no result: F-actin modifier, TNFa cytotox, VCAM1 TNFa inh)
Cc1ccc(S(=O)(=O)N(c2nc(N(C)C)nc(N(C)C)n2)n2cnnc2)cc1	none (no result: F-actin modifier, TNFa cytotox, VCAM1 TNFa inh)
CCOc1ccc2ccccc2c1/C=N/n1cncn1	VCAM1 TNFa inh 88.5
CC1=C([N+](=O)[O-])C(c2ccccc2)C2=C(N1)c1ccccc1C2=O (stereo not drawn)	VCAM1 TNFa inh 44.4
CCOC(=O)N1CCN(C(=S)NC(=O)c2cncc(Br)c2)CC1	E-sel TNF inh 88.7 (no result: F-actin modifier, TNFa cytotox, VCAM1 TNFa inh)
CCOc1ccc(-n2c(=S)sc3c(=O)[nH]c(SCC(=O)C(C)(C)C)nc32)cc1	none (no result: F-actin modifier, TNFa cytotox, VCAM1 TNFa inh)
COc1ccc(C(CC(=O)NCc2ccccc2)Sc2n[nH]c(-c3ccccc3)n2)cc1 (stereo not drawn)	E-sel TNF inh 92.1 (no result: F-actin modifier, TNFa cytotox, VCAM1 TNFa inh)
COC(=O)CCS(=O)(=O)c1nc(-c2ccccc2)cc(C(F)(F)F)n1	none
CCOC(=O)N1CCC2(CC1)C(C#N)=C(N)OC1=C2C(=O)CC(C)C1 (stereo not drawn)	none (no result: F-actin modifier)
CCOC(=O)CCS(=O)(=O)c1nc(-c2ccccc2)cc(C(F)(F)F)n1	none
CCCn1c(N)c(C(=O)NS(=O)(=O)c2ccc(C)cc2)c(=O)n(C)c1=O	none (no result: F-actin modifier, TNFa cytotox, VCAM1 TNFa inh)
COc1ccc(-c2cc3ccccc3oc2=O)cc1NC(=O)c1ccc([N+](=O)[O-])o1	VCAM1 TNFa inh 73.7 (no result: TNFa cytotox)
COc1ccc(C(=O)C(CO)Oc2ccccc2OC)cc1OC (stereo not drawn)	E-sel TNF inh 73.4
O=S(=O)(CCc1nc2ccccc2o1)c1ccc2ccccc2c1	none
COc1ccc(CCNC(=O)c2ccc(NS(=O)(=O)c3c(C)noc3C)cc2)cc1OC	none

Compound activity from PubChem.
